From PubChem BioAssay (NCATS)
Records with an inconclusive call do not appear. Calls of active or inactive are those of the source. The call rests on the fitted dose curve; in most records, active means well fitted inhibition curve with a large enough effect; inconclusive means small, poorly fitted or top-dose-only effect; inactive means flat fitted curve, though single readings scatter.

Legend:
[1] = molecular target: Glutathione peroxidase 1 (Homo sapiens) (UniProt P07203); experiment: Primary qHTS Assay for Inhibitors of Recombinant Selenoprotein Glutathione Peroxidase 1 (GPX1) (AID 1845191); further: nearly all actives have a fitted effect of over 65% in size
Chain of Glutathione peroxidase 1 (Homo sapiens) (P07203 whole entry, looked up): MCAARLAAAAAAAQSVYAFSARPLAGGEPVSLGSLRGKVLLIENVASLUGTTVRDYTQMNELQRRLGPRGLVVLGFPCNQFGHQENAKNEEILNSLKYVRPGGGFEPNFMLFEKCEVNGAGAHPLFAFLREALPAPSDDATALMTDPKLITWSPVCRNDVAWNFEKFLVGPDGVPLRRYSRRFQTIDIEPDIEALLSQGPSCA
How it was run: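 GR-coupled assay: compounds preincubated 30 min at room temperature with GPX1, then reaction started with CHP; final 10 nM GPX1, 1 mM GSH, 0.5 mM CHP, 0.5 mM NADPH, 100 nM GR, 0.01% BSA, pH 7.5 Tris buffer. NADPH fluorescence (340/450 nm) read at 0 and 15 min.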

[2] = molecular target: Phospholipid hydroperoxide glutathione peroxidase GPX4 (Homo sapiens) (UniProt P36969); experiment: Primary qHTS Assay for Inhibitors of Recombinant Selenoprotein Glutathione Peroxidase 4 (GPX4) (AID 1845192); further: nearly all actives have a fitted effect of over 65% in size
Chain of Phospholipid hydroperoxide glutathione peroxidase GPX4 (Homo sapiens) (P36969 whole entry, looked up): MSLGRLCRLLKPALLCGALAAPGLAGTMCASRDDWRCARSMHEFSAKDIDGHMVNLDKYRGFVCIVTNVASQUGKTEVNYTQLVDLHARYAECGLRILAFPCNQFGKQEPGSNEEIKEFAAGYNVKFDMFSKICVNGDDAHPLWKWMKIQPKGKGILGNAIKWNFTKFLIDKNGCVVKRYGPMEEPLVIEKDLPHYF
How it was run: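 GR-coupled assay: recombinant GPX4 preincubated 30 min with compound at room temperature; final 200 nM GPX4, 1 mM GSH, 0.5 mM cumene hydroperoxide, 0.5 mM NADPH, 100 nM GR, 0.01% BSA, pH 7.5 Tris. NADPH fluorescence (340/450 nm) read at 0 and 15 min.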

[3] = molecular target: Luciferin 4-monooxygenase (Photinus pyralis) (UniProt P08659); experiment: Primary firefly luciferase (FLuc) qHTS assay for identification of artifact compounds. (AID 1845220); further: nearly all actives have a fitted effect of over 60% in size
How it was run: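 Enzymatic FLuc inhibition assay: compounds pre-exposed to luciferin/ATP (10 uM each) for 15 min, then purified P. pyralis enzyme at 10 nM added. Read-out: luminescence at 5 min.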

Measured: Potency

CC(C)=CCC/C(C)=C/CO[C@@H]1O[C@H](CO[C@@H]2OC[C@](O)(CO)[C@H]2O)[C@@H](O)[C@H](O)[C@H]1O
inactive: [1] | [2] | [3]

C/C=C(/C)C(=O)OC1C(OC(C)=O)C23C(O)OC4(CCC5C6(C)CCC(OC7OC(C(=O)O)C(O)C(OC8OC(CO)C(O)C(O)C8OC8OC(C)C(O)C(O)C8OC8OCC(O)C(O)C8O)C7OC7OC(CO)C(O)C(O)C7O)C(C)(C)C6CCC5(C)C4(C)CC2OC(C)=O)C3CC1(C)C (stereo unspecified)
inactive: [1] | [2] | [3] inactive [at 11.6 µM]

C[C@]1(OC(=O)/C=C/c2ccccc2)C[C@@H](O)[C@]2(O)C=CO[C@@H](O[C@@H]3O[C@H](CO)[C@@H](O)[C@H](O)[C@H]3O)[C@@H]21
inactive: [1] | [2] | [3]

CCC(=O)N1CCc2cc(OC)c(O)cc2C1
inactive: [1] | [2] | [3]

CC1(C)CCC[C@]2(C)C1CC=C(CO)[C@H]2CC/C(=C/CO)CO (stereo partly specified)
inactive: [1] | [2] | [3]

CC(C)C1(O)C=C2C(=O)CC3C(C)(C(=O)O)CCCC3(C)C2CC1 (stereo unspecified)
inactive: [1] | [2] | [3]

CNc1nc(Nc2cn(C(C)(C)C#N)nc2C)ncc1C(F)(F)F
inactive: [1] | [2] | [3]
